Nrf2 block – blocks Nrf2 signaling | AID 504444 | Potency, µM (series often up to 46 µM), for the others: at the highest dose activity change, negative = inhibition, actives largely listed as inhibitors | A549 ARE-Fluc reporter, luciferase luminescence, 18-24 h | 360,000 tested, 2.1% active; further: potency means the concentration at half of the fitted maximal effect; nearly all actives have a fitted effect of over 60% in size
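Nrf2 activity is the BugLite luminescence, read 15 min after reagent at room temperature, following CellTiter-Fluor cytotoxicity readout (30 min, 37C). Compound titrations were applied for 18-24 h to 5000 A549 ARE_Fluc cells/well in 5% FBS OPTI-MEM.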
KB-3-1 tox – KB-3-1 parental cell cytotoxicity; KB-3-1 viability, CellTiter-Glo ATP luminescence, 72 h; 400,000 tested, 1.4% active; Potency, µM (titrated, usually from 46.1 µM), hits mostly cytotoxic; further: potency means the concentration at half of the fitted maximal effect; nearly all actives have a fitted effect of over 60% in size
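Screening of KB-3-1 cells (DMEM, 10% FBS, phenol-red free) ran from lowest to highest compound concentration; after 72 h at 37 °C viability was read luminescently and curves fitted.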
KB-V1 cytotox – KB-V1 MDR subline cytotoxicity. KB-V1 MDR cells viability, CellTiter-Glo, 72 h. Potency, µM (doses to about 46.1 µM), most hits filed as cytotoxic. 400,000 tested, 3.4% active; further: potency means the concentration at half of the fitted maximal effect; nearly all actives have a fitted effect of over 60% in size
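Compound-treated KB-V1 multidrug-resistant cells, 72 h, 37 degrees C; viability by CellTiter-Glo. Fitted qHTS curves give the values.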
Giardia killer – kills Giardia lamblia. Giardia lamblia trophozoite viability. activity change, % at 7.66 µM, hits read low. 340,000 tested, 0.15% active. AID 540267; in the data active means activity change below about -80%; inconclusive means between about -30% and that limit;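 further: parasites exposed to compound for two days anaerobically before the ATP read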
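Luminescence from cellular ATP indicates surviving trophozoites (100 cells/well) following 48 hrs anaerobic compound treatment at 37 deg C; signal develops 15-30 min at room temperature.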
A549 viability – A549 cytotoxicity, counter-screen for Nrf2 inhibitors. A549 ARE-Fluc cells, CellTiter-Fluor viability, 18-24 h. Potency, µM (top dose mostly 46 µM), for inactives: at the top dose activity change, negative = cytotoxicity, hits mostly inhibitors. 390,000 tested, 0.16% active; further: potency means the concentration at half of the fitted maximal effect
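Cytotoxicity counterscreen: CellTiter-Fluor fluorescence was measured in A549 ARE_Fluc cells after 18-24 h of compound exposure in a concentration series. The subsequent BugLite luminescent read reports ARE-luciferase activity.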
PI4K2A block – blocks human PI4K2A kinase activity; purified PI4K2A, ADP-Glo luminescence, 1 h; hits give low values; activity change, negative = inhibition, % at 76.9 µM; 420,000 tested, 0.13% active; AID 1346378; in the data active means activity change below about -50%; inconclusive means mostly about -30% to -49%;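 further: -100% = wells without enzyme as full effect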
Target sequence (Q9BTU6 whole entry, looked up): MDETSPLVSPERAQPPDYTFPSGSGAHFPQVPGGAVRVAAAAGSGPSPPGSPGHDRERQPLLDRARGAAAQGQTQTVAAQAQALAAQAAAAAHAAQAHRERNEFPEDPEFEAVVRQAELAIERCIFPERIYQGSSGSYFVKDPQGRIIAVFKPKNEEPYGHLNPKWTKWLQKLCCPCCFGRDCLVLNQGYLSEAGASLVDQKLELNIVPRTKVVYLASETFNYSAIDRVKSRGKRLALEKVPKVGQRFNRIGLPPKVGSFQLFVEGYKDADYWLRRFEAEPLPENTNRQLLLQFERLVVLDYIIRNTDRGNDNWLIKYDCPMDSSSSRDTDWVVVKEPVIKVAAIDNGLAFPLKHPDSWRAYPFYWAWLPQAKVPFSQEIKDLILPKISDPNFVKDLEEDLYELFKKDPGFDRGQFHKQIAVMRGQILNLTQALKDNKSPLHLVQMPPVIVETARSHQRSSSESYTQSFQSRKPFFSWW
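PI4K2A activity was measured by ADP-Glo luminescence: enzyme (4 ug/mL stock) and phosphatidylinositol (1.2 mM stock) in Tris pH 7.5/MgCl2/EGTA/Triton X-100 buffer were reacted with ATP (300 microM stock) for one hour at ambient temperature.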
* = called active by the depositor; i = inactive; ? = inconclusive; · = not tested or not shown; + = active, no number. Shown are actives, neighbours in structure and some others; about 5.7% of the full set was active somewhere. Unless noted, the call rests on the fitted dose curve; in most records, active means well fitted curve in the direction sought with a large enough effect; inconclusive means small, poorly fitted or top-dose-only effect, or another doubt; inactive means no such curve, though single readings can be large; an effect the other way counts as inactive or inconclusive. Unless noted, on the % scale 0 is the no-effect control and ±100 the full control effect.

SMILES | Nrf2 block | KB-3-1 tox | KB-V1 cytotox | Giardia killer | A549 viability | PI4K2A block
CCCn1nc([N+](=O)[O-])c(C(C#N)c2nc3ccccc3s2)c(Cl)c1=O (centres undefined) | ? | ? | 5.8µM* | ? | 13µM* | -22.4
CN(C)S(=O)(=O)c1ccc2nc(NC(=O)c3cccnc3)sc2c1 | ? | i | i | 7.4 | 2.4% | -9.0
CCc1cc(C(=O)Nc2ccccc2N2CCOCC2)sc1C | 3.7% | i | 23.1µM* | -13.9 | 4.3% | 2.0
CCOc1ccc(CCNC(=O)c2ccc(Oc3ccccc3)cc2)cc1OCC | · | · | · | · | · | 4.6
O=C(N/N=C/c1ccc(OC(F)F)cc1OC(F)F)c1ccc(Br)cc1 | 15.7% | i | i | -5.6 | 0.7% | 6.0
COC(=O)c1sc(NC(=O)C(C)C)c(C(=O)OC)c1C | -12.9% | i | i | 4.4 | -1.0% | -0.7
O=C(Nc1nc2ccc(F)cc2s1)c1ccc([N+](=O)[O-])o1 | · | ? | ? | · | · | -5.1
Cc1ccc(Cc2c(-c3ccc(C#N)cc3)nc3ccc(Br)cn23)cc1 | · | ? | i | · | · | -12.8
CC(C)Cn1c(SCC(=O)Nc2cccc(S(N)(=O)=O)c2)nc2ccccc2c1=O | 20.6µM* | i | i | 7.4 | -19.8% | -3.8
CCN(CC)C(=O)C1CCN(Cc2ccc(Br)cc2)CC1 | ? | i | 18.4µM* | -20.8 | 5.5% | -3.5
CCCC[C@H](CCCc1ccc(F)cc1)CCC(=O)N(c1ccccc1)c1ccccc1 | · | · | · | · | · | -1.8
CCOc1ccccc1NC(=O)c1cc2cc(C)ccc2n1C | 5.2% | ? | 8.2µM* | · | -3.8% | 0.9
COc1cccc(C(=O)N2CCCC(c3nc(-c4cccs4)no3)C2)c1 (centres undefined) | ? | i | 4.11µM* | 0.1 | -4.7% | 0.1
O=C(O)CSc1ccc(NC(=O)Nc2ccccc2F)cc1 | -4.9% | i | i | -6.7 | 5.9% | -53.8*
COc1ccc(/C=N/n2cc(-c3ccc(OC)cc3)nc2N)cc1 | -17.9% | i | i | 11.4 | 0.5% | -1.9
CCN(Cc1ccccc1)C(=O)C1CCN(Cc2ccc(SC)cc2)CC1 | 19.3% | i | i | 6.3 | 3.1% | -4.2
C#CCN1C(C(=O)OC)CN(CCCCCC)CCS1(=O)=O (centres undefined) | · | · | · | · | · | 4.4
Cc1ccc2c(CC(=O)Nc3ccc(S(=O)(=O)N4CCCC(C)C4)cc3)coc2c1 (centres undefined) | 20.6µM* | i | i | · | -8.0% | 0.5
N=c1c(C(=O)NCc2ccco2)cc2c(=O)n3ccccc3nc2n1CCc1ccccc1 | -3.1% | 18.4µM* | 20.6µM* | 4.7 | -24.6% | -7.8
Nc1c(C(=O)Nc2ccc(OC(F)(F)F)cc2)nnn1Cc1ccccc1 | 1.4% | i | i | · | -8.9% | 5.9
CCOc1ccc(OCC)c(Nc2cc(C)nc3nc(-c4ccco4)nn23)c1 | · | i | i | · | 2.5% | 1.0
Cc1cccc(C)c1NC(=O)c1nc(S(=O)(=O)Cc2ccccc2)ncc1Cl | ? | ? | ? | -11.5 | 0.1% | 1.8
COC(=O)c1ccccc1NC(=O)CSc1nc2ccccc2nc1Cc1ccc(F)cc1 | · | i | ? | · | 2.0% | -0.9
Cc1cc(C)n2nc(SCCC(=O)NCCc3ccccc3)nc2n1 | -8.5% | i | 14.6µM* | -5.6 | -0.2% | -6.0
Cc1ccc2nc(COc3ccccc3NC(=O)c3ccc(F)cc3)cc(=O)n2c1 | · | i | ? | · | 5.1% | 1.4
SMILES | Nrf2 block | KB-3-1 tox | KB-V1 cytotox | Giardia killer | A549 viability | PI4K2A block
COc1ccc(CN2CCN(C(c3ccc(F)cc3)c3ccc(F)cc3)CC2)c(OC)c1OC | ? | ? | 18.4µM* | 12.6 | ? | 0.5
CC1=NN(c2ccccc2)C(=O)/C1=C/c1c(O)n(-c2ccc(F)cc2)[nH]c1=O | 5.1% | 20.6µM* | 7.31µM* | 21.3 | -25.7% | -0.3
CCOC1=C2CN(S(=O)(=O)c3ccc(C)cc3)C(c3ccc(CC)cc3)CC2N(S(=O)(=O)c2ccc(C)cc2)C(c2ccc(CC)cc2)C1 (centres undefined) | · | 1.03µM* | i | · | · | -1.7
CN(CC(=O)Nc1ccccc1Cl)C(=O)CSc1nc2ccccc2s1 | -9.7% | i | 16.4µM* | -15.9 | -15.0% | -3.8
CC1CCC(C(=O)NC(C(=O)OCC(=O)c2ccc(Br)cc2)C(C)C)CC1 (centres undefined) | ? | i | i | · | -0.3% | -6.8
C=CCN1[C@@H](CC(C)C)COc2cc(N3CCSCC3)ccc2S1(=O)=O | · | · | · | · | · | -2.0
CCOC(=O)[C@]12CCCC=C1N(Cc1cccc3ccccc13)C(=O)[C@H](CC(=O)N1CCCCC1)C2 | · | ? | 9.2µM* | · | · | 8.3
CCCCc1c(-c2ccccc2OC)ncn1Cc1cccc(-c2ccccc2)c1 | · | ? | 14.6µM* | · | · | -8.5
O=C(Nc1ccc(Cl)cc1)c1cc(S(=O)(=O)N2CCCc3ccccc32)ccc1F | · | · | · | · | 5.0% | 0.2
Cc1ccc(S(=O)(=O)N2CCCC2C(=O)N2CCN(c3ccccc3)CC2)cc1C (centres undefined) | · | · | · | · | · | 3.3
O=C(/C=C/c1cccs1)NC(=S)NNC(=O)c1ccccc1O | -23.2% | 2.59µM* | i | ? | -1.6% | 2.9
S=c1[nH]c2ccc(Cl)cc2[nH]1 | 0.2% | i | 18.4µM* | 6.9 | -12.9% | 3.5
COc1ccc(N(C)C(=O)CCC(=O)Nc2ccc3nc(N4CCOCC4)cc(C)c3c2)c(OC)c1 | ? | ? | 16.4µM* | 10.6 | -0.8% | 2.7
COc1cccc(Oc2cnc(N)nc2-c2ccc(OC)cc2O)c1 | ? | 6.51µM* | 2.59µM* | -9.5 | -7.6% | -5.9
CCCCCCCCn1ccc(=N)cc1 | -23.0% | 5.8µM* | i | -11.6 | 0.1% | 0.9
Cc1ccc(NC(=O)C2=COCCO2)cc1S(=O)(=O)N1CCOCC1 | 2.8% | i | i | -3.3 | 8.0% | -0.1
CC(C)(C)OC(=O)NCc1cc2c(cc1/C=C/S(=O)(=O)NC1CCCC1)OCO2 | · | · | · | · | · | 3.8
Cn1nc(CC(=O)NC2CCCCCC2)c2ccccc2c1=O | 18.4µM* | ? | ? | 11.0 | -4.2% | -7.7
Cc1cc(O)c(CN(C)C)c2c1C(=O)/C(=C/c1ccco1)O2 | 6.7% | i | i | -13.7 | -16.3% | -15.4
CCOc1ccc(-n2nc(CO)c(C(=O)NCc3ccccn3)n2)cc1 | 22.9% | · | · | · | 0.0% | 0.3
